# Screening data: PubChem, National Center for Advancing Translational Sciences (NCATS)
# APE1 inh – APE1 (human) endonuclease inhibition | recombinant APE1, TAMRA/BHQ-2 abasic DNA cleavage fluorescence | hit rate 0.35% among 350,000 | Potency, µM (top dose mostly 65.8 µM), inactives show top-dose activity change, negative = inhibition, most hits filed as inhibitors;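 further: plate controls were vehicle for no effect and reference inhibitor for full effect; nearly all actives have a fitted effect of over 55% in size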
#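 Measures dequenching upon AP-site incision of a 5'-TAMRA/3'-BHQ-2 THF-containing duplex, 50 nM; human APE1 0.75 nM after 15 min room-temperature exposure to compound; kinetic three-point read at one-minute spacing.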
# BLM helicase inh – blocks DNA unwinding by human BLM helicase; recombinant BLM DNA unwinding, fluorescence dequenching; hit rate 0.2% among 350,000; Potency, µM (doses to about 56.1 µM), for the others: at the top dose activity change, negative = inhibition, most hits filed as inhibitors;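 further: plate controls were vehicle for no effect and no enzyme for full effect; nearly all actives have a fitted effect of over 35% in size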
# L3MBTL1 inh – blocks human L3MBTL1; Q9Y468; AlphaScreen L3MBTL1–H3K9me1 peptide binding; Potency, µM (series often up to 57.1 µM), for inactives: at the top dose activity, negative = inhibition, actives largely listed as inhibitors; hit rate 0.66% among 230,000; further: nearly all actives have a fitted effect of over 60% in size
#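 Read-out is AlphaScreen signal from streptavidin donor and nickel chelate acceptor beads (10 ug/mL final each) bridging L3MBTL1 (50 nM) and biotinylated K9-monomethylated H3(1-15) peptide (75 nM), after 30 min compound exposure at room temperature.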
# JMJD2E inh – blocks human JMJD2E demethylase activity; B2RXH2; JMJD2E catalytic domain, FDH-coupled NADH fluorescence (FDH is formaldehyde dehydrogenase); Potency, µM (doses to about 57.1 µM), without a hit: at the highest dose activity change, negative = inhibition, most hits filed as inhibitors; hit rate 1.6% among 230,000; AID 2147; active means well fitted inhibition curve with a large enough effect, not every such curve was filed as active; inconclusive means small, poorly fitted or top-dose-only effect, or another doubt; inactive means no such curve, though single readings can be large or run the other way;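 further: 0% = wells with enzyme and -100% = buffer wells without enzyme; nearly all actives have a fitted effect of over 50% in size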
# RECQ1 inh-1 – RECQ1 (human) helicase inhibition. P46063. RECQ1 DNA unwinding, red fluorescence kinetic read. Potency, µM (top dose mostly 57.3 µM), for inactives: top-dose activity, negative = inhibition, hits mostly inhibitors. hit rate 0.54% among 240,000. AID 2549;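 further: plate controls were vehicle for no effect and no enzyme for full effect; nearly all actives have a fitted effect of over 30% in size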
#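 RECQ1T1 50 nM; forked duplex (20 bp + 30-nt ss tails) 200 nM, ATP 2 mM final; pH 8.0, 2 mM MgCl2, 2.5 ug/ml poly(dI-dC); 15 min compound preincubation; discontinuous kinetic read over 2 h at RT.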
# RECQ1 conf – confirmation of human RECQ1 helicase inhibitors | Potency, µM (doses to about 229 µM), inactives show top-dose activity change, negative = inhibition, actives largely listed as inhibitors | hit rate 28% among 610 | RECQ1 helicase DNA unwinding, fluorescence | AID 2708 | shares compounds with RECQ1 inh-1; further: nearly all actives have a fitted effect of over 45% in size
# ADP FP counter – ADP displacement flagged in RECQ1 inhibitor counter-screen. ADP fluorescence polarization displacement counterscreen. Potency, µM (highest dose often 228 µM), for inactives: at the highest dose activity change, negative = inhibition, actives largely listed as inhibitors. hit rate 27% among 530. shares compounds with RECQ1 inh-1. AID 2711; further: nearly all actives have a fitted effect of over 45% in size
# RECQ1 inh-2 – RECQ1 helicase inhibition confirmed, round 2 | shares compounds with RECQ1 inh-1 | recombinant RECQ1 DNA unwinding, red fluorescence | Potency, µM (highest dose often 119 µM), for inactives: top-dose activity, negative = inhibition, actives largely listed as inhibitors | hit rate 15% among 1,100; further: nearly all actives have a fitted effect of over 50% in size
# * = called active by the depositor; i = inactive; ? = inconclusive; · = no result given; [ ] = remark or other dose. Shown is part of a subset that was picked to be rich in hits. Unless noted, the call rests on the fitted dose curve; in most records, active means well fitted curve in the direction sought with a large enough effect; inconclusive means small, poorly fitted or top-dose-only effect, or another doubt; inactive means no such curve, though single readings can be large; an effect the other way counts as inactive or inconclusive. Unless noted, on the % scale 0 is the no-effect control and ±100 the full control effect; potency means the concentration at half of the fitted maximal effect.
SMILES,APE1 inh,BLM helicase inh,L3MBTL1 inh,JMJD2E inh,RECQ1 inh-1,RECQ1 inh-2,others
O=C(NCC1CCCO1)c1onc(CSc2cccc3ccccc23)c1C(=O)O (centres undefined),-1%,-1%,2%,9%,-10%,·,RECQ1 conf=5%;ADP FP counter=2%
O=C(C1COc2ccccc2O1)N1CCc2ccccc21 (centres undefined),?,-22%,?,5%,?,13µM*,
C[C@@H]1NC(=O)C/C=C\[C@@H](C)[C@@H]2C=C[C@H](O)[C@@H](COC(=O)[C@H](C)NC(=O)C/C=C\[C@@H](C)[C@@H]3C=C[C@H](O)[C@@H](COC1=O)O3)O2,9%[12.4 µM],0%[12.4 µM],·,·,-3%[11.5 µM],·,
CCC(=O)Nc1ccc(NC(=S)NC(=O)/C=C/c2ccco2)cc1,-37%,-9%,7%[2.29 µM],·,·,·,
CC(C)COc1ccc(-c2cc(C(=O)NN)[nH]n2)cc1,-3%,3%,2%,11%,8%,·,
Cc1cc(/C=C(/C#N)C(=O)Nc2ccccc2)c(C)n1-c1cccnc1,?,-3%,0%,4%,3%,·,
CN(C(=O)CSc1nnc(-c2ccco2)n1N)C1CCCCC1,1%,-5%,-2%,-2%,-3%,·,
Cc1cccc(NC(=O)C2C(c3ccccc3)C2(Cl)Cl)c1 (centres undefined),-3%,-8%,23%,4%,?,-14%,
CCOc1ccc2nc(SCC(=O)N3c4ccccc4Sc4ccccc43)sc2c1,16%,0%,-3%,-2%,-1%,·,RECQ1 conf=-7%;ADP FP counter=15%
Cc1ccc(C(c2ccc(C)o2)c2cccc([N+](=O)[O-])c2O)o1,7%,-10%,-24%,-9%,?,?,
CCCN1C(=O)c2[nH]nc(-c3ccccc3)c2C1c1cccc(O)c1 (centres undefined),·,0%,·,·,·,·,
CCCC1=NN2C(=N)/C(=C\c3ccc(SCc4ccco4)o3)C(=O)N=C2S1,4µM*,?,·,?,10µM*,35µM*,
CCCCn1c(Cl)nc2c1c(=O)n(C)c(=O)n2C,-3%,1%,1%,-8%,?,-8%,
Brc1ccccc1CN1CCC(N2CCCCC2)CC1,-4%,-5%,?,2%,?,-2%,
CC(=O)c1c(C)[nH]c(C(=O)OCc2cc(=O)n3cc(Br)ccc3n2)c1C,39%,·,-6%,·,·,·,
CCOc1cc(/C=N/NC(=O)COc2nc(C)cc(COC)c2C#N)ccc1O,-8%,4%,-5%,-6%,-6%,·,
CCc1sc(C(C2C(=O)CC(C)(C)CC2=O)C2C(=O)CC(C)(C)CC2=O)cc1[N+](=O)[O-],-7%,-4%,-1%,-18%,3.2µM*,-12%,
CS(=O)(=O)c1ccc2c(c1)sc1nc(=O)c(/C=C3/C=CC(=O)C(O)=C3)c(N)n12,25µM*,25µM*,?,3.2µM*,16µM*,7.9µM*,
CC1(C)CC2CC(C)(CN2S(=O)(=O)c2ccc(C(=O)Nc3cc(S(=O)(=O)N4CCOCC4)ccc3Cl)cc2)C1 (centres undefined),?,-7%,4%,-4%,-9%,·,RECQ1 conf=0%;ADP FP counter=8%
COC(=O)c1sc2ccccc2c1NC(=O)c1ccc(S(=O)(=O)N2CC(C)CC(C)C2)cc1 (centres undefined),1%,4%,10%,i,-2%,·,RECQ1 conf=13%;ADP FP counter=-15%
Cc1ccc(NC(=S)NC(=O)C2CC2)cc1Cl,42%,-5%,·,·,·,·,
Cc1ccc(-n2c(=O)c3ccc(C(=O)NCc4ccco4)cc3n(CC(=O)Nc3ccc(C)c(F)c3)c2=O)cc1,·,-5%,·,·,·,·,
COc1cc(/C=N/NC(=O)CSc2cc(C)c(Br)cc2C)ccc1O,4%,-3%,·,6%,-1%,·,
COc1ccc(/C=N/Nc2ncnc3c2[nH]c2ccc(C)cc23)c(OC)c1OC,4%,-19%,·,?,i,·,
Cc1ccc(S(=O)(=O)Nc2ccc(N3CCOCC3)nc2)cc1,0%,-19%,-6%,7%,i,·,
SMILES,APE1 inh,BLM helicase inh,L3MBTL1 inh,JMJD2E inh,RECQ1 inh-1,RECQ1 inh-2,others
O=C1NC(=S)S/C1=C\c1ccc(SCc2ccco2)o1,1.8µM*,?,3.5µM*,?,5µM*,·,RECQ1 conf=40µM*
O=C(O)CCCCCn1c(SCC(=O)N2CCCC2)nc2ccsc2c1=O,-5%,2%,2%,4%,-8%,·,
CCOc1ccccc1Nc1nnc(SCC(=O)NC(Cc2c[nH]c3ccccc23)C(=O)O)s1 (centres undefined),-1%,-11%,-9%,-7%,0%,·,RECQ1 conf=-3%;ADP FP counter=?
CC(C)(C)c1ccc(C(=O)CS(=O)(=O)c2ccccc2)cc1,14%,-6%,10%,1%,?,-15%,
CCCCC#Cc1ccc(C(=O)NNC(=O)Nc2ccccc2)o1,5%,-8%,0%,-5%,28µM*,?,
Cc1csc(N/N=C/c2ccc(O)c([N+](=O)[O-])c2)n1,?,?,·,-23%,14µM*,·,RECQ1 conf=3%[114 µM];ADP FP counter=?
c1ccc2c(c1)CCN(C1=Nc3cccc4cccc1c34)C2,?,4%,?,?,13µM*,-6%,RECQ1 conf=11%[114 µM]
CC(C(=O)Nc1ccccc1C(=O)N1CCOCC1)N(c1ccc(Cl)cc1)S(C)(=O)=O (centres undefined),-4%,0%,5%,-6%,i,·,
Cc1cc2cc(CNC(=O)c3ccc(S(=O)(=O)N4CCCC4)cc3)ccc2n1C,-5%,-12%,-8%,?,?,-6%,
Cn1nnc(NC(=O)c2ccc(C(C)(C)C)cc2)n1,12%,0%,4%,0%,20µM*,-7%,
CCOc1ccc(S(=O)(=O)Nc2nc3ccccc3nc2-n2ccc(=NC(=O)c3cccs3)cc2)cc1,0%,-6%,2%,?,-2%,·,
C=CCn1c(=O)[nH]c2nc3cc(N=CN(C)C)c(C)cc3nc2c1=O,-1%,-7%,·,?,-3%,·,
O=C1c2ccccc2-c2onc3ccc(N4CCCC4)c1c23,20µM*,39%,?,18µM*,14µM*,56µM*,
COc1ccccc1-c1nnc(SCC(=O)Nc2nc(-c3ccccc3)cs2)n1C,1%,7%,4%,-3%,-7%,·,RECQ1 conf=0%;ADP FP counter=8%
CCn1c(CSc2nnc3ccccn23)nc2cc(C(=O)O)ccc21,-7%,-7%,5%,-3%,10µM*,56µM*,RECQ1 conf=45µM*;ADP FP counter=2µM*
CC(N=C1NS(=O)(=O)c2ccccc21)C(=O)OCC(=O)N(C)C1CCS(=O)(=O)C1 (centres undefined),17%,·,0%,·,·,·,
COc1ccc(S(=O)(=O)Nc2ccccc2C(=O)Nc2nc(-c3ccc(F)cc3)cs2)cc1OC,-6%,-8%,2%,?,?,?,
CCCc1nc2oc(C(=O)OCC)c(N)c2c2c1COC(C)(C)C2,?,0%,-2%,?,?,-9%,
